The structures appear in SMILES notation. Inconclusive results are not listed. Calls of active or inactive are those of the source. Unless noted, calls come from the whole dose curve; as a rule, active = well fitted curve in the direction sought with a large enough effect; inconclusive = small, poorly fitted or top-dose-only effect, or another doubt; inactive = no such curve, though single readings can be large; an effect the other way counts as inactive or inconclusive.

Consider seven molecules from PubChem BioAssay (NCATS).

A short description of assay [1]: NS1 protein of Zika virus - qHTS assay to identify small molecule inhibitors in human HEK 293 cells (AID 1347053). Note: series mostly up to about 46 µM; nearly all actives have a fitted effect of over 55% in size. An outline of the steps:
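HEK 293; 20 h pre-culture, 37 C/5% CO2; cpd 1 h pre-infection; ZIKV MR766, MOI = 0.5, 24 h, 37 C; TR-FRET NS1 readout (two anti-NS1 Abs); norm. to no-virus vs infected.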
Background: Quantitative high-throughput screening tests each substance at several concentrations.

The target of assay [2] is T1, Tyrosine-protein phosphatase non-receptor type substrate 1 (Homo sapiens) + Leukocyte surface antigen CD47 (Homo sapiens) (UniProt P78324+Q08722). Briefly: CD47-SIRPalpha protein protein interaction - HTRF assay qHTS validation (AID 1347058; active = well fitted curve in the direction sought with a large enough effect in the signal ratio, not every such curve was filed as active; the % refers to the signal ratio;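 note: recombinant soluble extracellular CD47 with His tag and biotinylated SIRPalpha domains; series mostly up to about 38 µM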). In short, it runs like this:
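TR-FRET read (Ch1/Ch2 ratio) of soluble extracellular CD47 and Avi-biotinylated SIRPalpha domains in PBS pH 7.4 with 0.05% IGEPAL; 7-point compound titration. Sequential 30 min room-temperature steps; non-biotinylated SIRPalpha as control inhibitor.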
Background: In TR-FRET formats the signal depends on donor and acceptor labels being close together.

Assay [3] deals with T1, Tyrosine-protein phosphatase non-receptor type substrate 1 (Homo sapiens) + Leukocyte surface antigen CD47 (Homo sapiens). Briefly: CD47-SIRPalpha protein protein interaction - Alpha assay qHTS validation (AID 1347059).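 Note: bead proximity luminescence from CD47 binding SIRPalpha after compound preincubation with SIRPalpha.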 An outline of the steps: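 Binding is measured by AlphaScreen proximity: Ni-NTA acceptor beads capture His-CD47, streptavidin donor beads capture biotin-SIRPalpha. Each of three additions (SIRPalpha with compound, CD47, beads) incubates 30 min at room temperature protected from light.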

The target of assay [4] is Parathyroid hormone/parathyroid hormone-related peptide receptor (Homo sapiens) (UniProt Q03431). Kind of assay: qHTS for PTHR1 Agonists: Optimization Screen against the NCGC LOPAC library (AID 1347079).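 Note: GloSensor cAMP luminescence in HEK-293 GP2 cells expressing human PTHR1 with IBMX.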 In short, it runs like this: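 Agonist readout: GloSensor cAMP luminescence, read after 15 min at room temperature. HEK-293-derived GP2 line carries PTHR1; compounds tested as a titration for 1 hr at 37C in presence of IBMX. M-PTH (1-15) served as control.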
Sequence of Parathyroid hormone/parathyroid hormone-related peptide receptor (Homo sapiens) (Q03431 whole entry, looked up): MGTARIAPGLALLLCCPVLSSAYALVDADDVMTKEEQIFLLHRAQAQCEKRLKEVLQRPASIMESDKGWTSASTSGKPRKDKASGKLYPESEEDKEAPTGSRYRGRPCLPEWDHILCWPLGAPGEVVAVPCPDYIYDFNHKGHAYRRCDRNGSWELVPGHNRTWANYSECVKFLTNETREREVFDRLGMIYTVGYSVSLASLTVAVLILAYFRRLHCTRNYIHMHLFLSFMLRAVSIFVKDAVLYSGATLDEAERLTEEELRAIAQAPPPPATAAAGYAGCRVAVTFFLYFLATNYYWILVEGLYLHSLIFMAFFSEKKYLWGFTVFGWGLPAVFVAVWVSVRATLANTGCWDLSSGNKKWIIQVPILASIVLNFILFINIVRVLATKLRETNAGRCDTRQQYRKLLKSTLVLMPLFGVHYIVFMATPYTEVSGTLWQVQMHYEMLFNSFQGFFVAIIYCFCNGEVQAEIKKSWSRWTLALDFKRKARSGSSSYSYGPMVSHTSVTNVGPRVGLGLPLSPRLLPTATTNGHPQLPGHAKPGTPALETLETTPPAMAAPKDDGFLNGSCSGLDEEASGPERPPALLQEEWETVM

Assay [5] in a line: qHTS of pediatric cancer cell lines to identify multiple opportunities for drug repurposing: Primary screen for TC32 cells (AID 1347089). Note: nearly all actives have a fitted effect of over 60% in size. In short, it runs like this:
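Luminescent CellTiter-Glo read-out of metabolically active TC32 cells after 48 h compound exposure. Primary: MIPE 11-point, 0.78 nM–46 µM; NPC 8-point, 0.59 nM–46 µM. Confirmatory: 11-point dilutions.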

A short description of assay [6]: qHTS of pediatric cancer cell lines to identify multiple opportunities for drug repurposing: Primary screen for DAOY cells (AID 1347090). Note: series mostly up to about 46 µM; nearly all actives have a fitted effect of over 55% in size. An outline of the steps:
(§1)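 Cell viability, CellTiter-Glo luminescence; 500-1,000 cells/well, 8- or 11-point titration, 48 h compound exposure at 37 degrees C, 5% CO2. Controls: DMSO neutral, bortezomib 2.3 µM final as positive.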

Assay [7] can be described thus: qHTS of pediatric cancer cell lines to identify multiple opportunities for drug repurposing: Primary screen for SJ-GBM2 cells (AID 1347091). In short, it runs like this: as §1
Assay [8] is described as follows: qHTS of pediatric cancer cell lines to identify multiple opportunities for drug repurposing: Primary screen for A673 cells (AID 1347092). Note: nearly all actives have a fitted effect of over 45% in size. In short, it runs like this: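 A673 cells (500-1,000 cells/well in growth media) were pre-incubated 5 h at 37 degrees C, then exposed to compounds for 48 h. Viability was read as CellTiter-Glo luminescence; concentration-response curves came directly from the primary screen.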

Assay [9] in a line: qHTS of pediatric cancer cell lines to identify multiple opportunities for drug repurposing: Primary screen for SK-N-MC cells (AID 1347093). Note: potency is the fitted concentration of half-maximal effect. An outline of the steps: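 Metabolically active cells were quantified by ATP-dependent luminescence (CellTiter-Glo, 15 min at room temperature) following 48 h treatment. Cells had been plated at 500-1,000 per well and settled for 5 h beforehand.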

Assay [10] in a line: qHTS of pediatric cancer cell lines to identify multiple opportunities for drug repurposing: Primary screen for BT-37 cells (AID 1347094). Note: series mostly up to about 57 µM. An outline of the steps: (§2)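 500-1,000 cells/well; 5 h pre-incubation 37 °C/5% CO2; compound pinned; 48 h; CellTiter-Glo, 15 min RT; luminescence. MIPE 11-pt from 0.78 nM, NPC 8-pt from 0.59 nM final. Bortezomib 2.3 µM final as positive control.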

A short description of assay [11]: qHTS of pediatric cancer cell lines to identify multiple opportunities for drug repurposing: Primary screen for NB-EBc1 cells (AID 1347095). In short, it runs like this: as §2
The nature of assay [12]: qHTS of pediatric cancer cell lines to identify multiple opportunities for drug repurposing: Primary screen for U-2 OS cells (AID 1347096). Note: nearly all actives have a fitted effect of over 50% in size. In short, it runs like this: (§3)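 Cells (500-1,000/well) rested 5 h, then received compounds for 48 h; metabolically active cells were measured by CellTiter-Glo luminescence. Final concentrations spanned up to 46 µM (MIPE, 11-point) or 0.59 nM-46 µM (NPC, 8-point) in primary screens, 11-point in follow-ups.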

A short description of assay [13]: qHTS of pediatric cancer cell lines to identify multiple opportunities for drug repurposing: Primary screen for LAN-5 cells (AID 1347100). In short, it runs like this:
as §3

Assay [14] can be described thus: qHTS of pediatric cancer cell lines to identify multiple opportunities for drug repurposing: Primary screen for Rh18 cells (AID 1347102). Note: nearly all actives have a fitted effect of over 65% in size. In short, it runs like this: as §3
The target in assay [15] is T1, Tyrosine-protein phosphatase non-receptor type substrate 1 (Homo sapiens) + Leukocyte surface antigen CD47 (Homo sapiens). Briefly: CD47-SIRPalpha protein protein interaction - LANCE assay qHTS validation (AID 1347057; active = well fitted curve in the direction sought with a large enough effect in the signal ratio, with a control signal flat, not every such curve was filed as active; the % refers to the signal ratio; note: series mostly up to about 38 µM). In short, it runs like this: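 First, His-tagged CD47 and Eu-labelled anti-His antibody met the compound for 30 min; next, site-specifically biotinylated SIRPalpha was added for 30 min; finally streptavidin-APC was added before reading the TR-FRET ratio.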

Assay [16] in a line: qHTS of pediatric cancer cell lines to identify multiple opportunities for drug repurposing: Primary screen for NB1643 cells (AID 1347099). Note: nearly all actives have a fitted effect of over 50% in size. An outline of the steps:
as §2

The nature of assay [17]: qHTS of pediatric cancer cell lines to identify multiple opportunities for drug repurposing: Primary screen for BT-12 cells (AID 1347101). Note: nearly all actives have a fitted effect of over 25% in size. In short, it runs like this:
as §3

Assay [18] is described as follows: qHTS of pediatric cancer cell lines to identify multiple opportunities for drug repurposing: Primary screen for OHS-50 cells (AID 1347103). Note: nearly all actives have a fitted effect of over 40% in size. Note: potency is the fitted concentration of half-maximal effect. An outline of the steps: as §3
Assay [19] can be described thus: qHTS of pediatric cancer cell lines to identify multiple opportunities for drug repurposing: Primary screen for Saos-2 cells (AID 1347097). Note: nearly all actives have a fitted effect of over 40% in size. In short, it runs like this: as §2
The nature of assay [20]: qHTS of pediatric cancer cell lines to identify multiple opportunities for drug repurposing: Primary screen for SK-N-SH cells (AID 1347098). Note: nearly all actives have a fitted effect of over 65% in size. An outline of the steps: as §3

T1 sequence (P78324 whole entry, looked up, the tested form may be a part): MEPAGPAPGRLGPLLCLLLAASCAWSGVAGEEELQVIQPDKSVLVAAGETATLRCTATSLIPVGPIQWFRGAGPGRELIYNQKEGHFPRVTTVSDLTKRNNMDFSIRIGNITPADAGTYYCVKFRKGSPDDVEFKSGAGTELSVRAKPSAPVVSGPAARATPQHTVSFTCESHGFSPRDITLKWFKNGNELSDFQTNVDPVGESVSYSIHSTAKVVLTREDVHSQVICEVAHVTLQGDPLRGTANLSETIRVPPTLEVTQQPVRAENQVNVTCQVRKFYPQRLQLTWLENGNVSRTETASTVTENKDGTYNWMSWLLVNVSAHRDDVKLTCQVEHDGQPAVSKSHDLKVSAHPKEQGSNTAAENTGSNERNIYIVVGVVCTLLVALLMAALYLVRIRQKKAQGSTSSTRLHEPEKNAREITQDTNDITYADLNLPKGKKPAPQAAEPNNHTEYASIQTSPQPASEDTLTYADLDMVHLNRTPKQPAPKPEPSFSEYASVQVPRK
T1 sequence (Q08722 whole entry, looked up, the tested form may be a part): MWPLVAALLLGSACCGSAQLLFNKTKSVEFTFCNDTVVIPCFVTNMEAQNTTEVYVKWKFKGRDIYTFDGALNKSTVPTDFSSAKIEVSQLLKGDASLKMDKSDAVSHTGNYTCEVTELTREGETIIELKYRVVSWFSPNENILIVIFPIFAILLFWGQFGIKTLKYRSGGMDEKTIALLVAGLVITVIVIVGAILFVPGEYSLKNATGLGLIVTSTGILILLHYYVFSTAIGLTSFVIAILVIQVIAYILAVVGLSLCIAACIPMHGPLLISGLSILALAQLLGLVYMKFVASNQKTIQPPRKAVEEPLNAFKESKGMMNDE

Regarding `CCC(C)N(C)C(=O)c1cc2ccccc2c(-c2ccccc2Cl)n1` (stereo unspecified), the Potency entry in assay [1], in [5], in assay [6], in assay [7], in [8] and in assay [9] was “inactive” in each case. In addition, the Potency result in assay [10], in assay [11], in assay [12], in assay [13] and in [14] was “inactive” throughout. Besides, the result in assay [2], in assay [3] and in assay [4] was inactive.

For `CCOC(=O)C1=C[C@]2(CC)CCCN3CCc4c(n1c1ccccc41)[C@@H]32`, the Potency result in assay [1], in [5], in assay [6], in assay [7], in assay [11] and in assay [12] was “inactive” each time. Further, the Potency entry in assay [16], in assay [17] and in [14] was “inactive” each time. The outcome in assay [15], in assay [2], in [3] and in assay [4] was inactive. The Potency in assay [9] was 13.2 µM (active); in [18] it was 24.3 µM (active).

With `O=c1n(CCCN2CCN(c3cccc(Cl)c3)CC2)nc2ccccn12`, the Potency entry in [1], in assay [5], in assay [6], in assay [7], in assay [8] and in [9] was “inactive” each time. The Potency entry in [11], in [12], in assay [19], in assay [20], in assay [16] and in [13] was “inactive” each time. Besides, the Potency result in assay [14] and in assay [18] was “inactive” each time. The result in assay [2], in assay [3] and in [4] was inactive.

For `NS(=O)(=O)c1cc2c(cc1Cl)NC=NS2(=O)=O`, the Potency result in [1], in [5], in assay [6], in [7], in [8] and in assay [9] was “inactive” throughout. Further, the Potency entry in assay [10], in assay [11], in assay [12], in assay [20], in assay [16] and in assay [13] was “inactive” each time. Further, the Potency entry in assay [17], in assay [14] and in [18] was “inactive” throughout. Moreover, the result in [2], in [3] and in [4] was inactive.

Turning to `c1ccc([C@H]2CN3CCSC3=N2)cc1`, the Potency result in assay [1], in [5], in [6], in [7], in assay [8] and in assay [9] was “inactive” each time. The Potency result in assay [11], in assay [12], in assay [19], in assay [16], in assay [13] and in [17] was “inactive” throughout. Moreover, the Potency entry in [14] and in assay [18] was “inactive” throughout. The outcome in [2], in assay [3] and in [4] was inactive.

`Cc1cnc(NC(=O)C2=C(O)c3ccccc3S(=O)(=O)N2C)s1`: the Potency result in [1], in [5], in [6], in [7], in [8] and in assay [9] was “inactive” each time. For the same molecule, the Potency entry in [10], in [11], in assay [12], in assay [19], in [16] and in assay [13] was “inactive” each time. Further, the Potency result in assay [17], in assay [14] and in assay [18] was “inactive” throughout. Also, the result in [2], in assay [3] and in [4] was inactive.

For the molecule `CCCc1nn(C)c2c(=O)[nH]c(-c3cc(S(=O)(=O)N4CCN(C)CC4)ccc3OCC)nc12`, the Potency entry in assay [1], in assay [5], in [6], in assay [7], in [8] and in assay [11] was “inactive” in each case. Further, the Potency entry in assay [12], in assay [19], in [20], in [13] and in [14] was “inactive” in each case. In assay [3], the result was inactive.
